These results are taken from PubChem BioAssay AID1445 (SRMLSC, 2008).

Out of some 220,000 compounds screened, about 910 (0.41%) were called active. Many of the other results were omitted from the sample, so actives are more common in it than they were. Measured potencies and affinities stand elsewhere. A number with no mark means an inactive call.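 Rule for the calls: active = primary inhibition above the hit cutoff, then over 50% inhibition at one or more dose response concentrations (cut at about 23% in these data, passing the limit was not always enough); inconclusive = conflicting primary data, or primary hits not chosen for dose response; inactive = low primary inhibition, or under 50% at every dose.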

Aminopeptidase N (Plasmodium falciparum (isolate 3D7)), sequence (O96935 whole entry, looked up): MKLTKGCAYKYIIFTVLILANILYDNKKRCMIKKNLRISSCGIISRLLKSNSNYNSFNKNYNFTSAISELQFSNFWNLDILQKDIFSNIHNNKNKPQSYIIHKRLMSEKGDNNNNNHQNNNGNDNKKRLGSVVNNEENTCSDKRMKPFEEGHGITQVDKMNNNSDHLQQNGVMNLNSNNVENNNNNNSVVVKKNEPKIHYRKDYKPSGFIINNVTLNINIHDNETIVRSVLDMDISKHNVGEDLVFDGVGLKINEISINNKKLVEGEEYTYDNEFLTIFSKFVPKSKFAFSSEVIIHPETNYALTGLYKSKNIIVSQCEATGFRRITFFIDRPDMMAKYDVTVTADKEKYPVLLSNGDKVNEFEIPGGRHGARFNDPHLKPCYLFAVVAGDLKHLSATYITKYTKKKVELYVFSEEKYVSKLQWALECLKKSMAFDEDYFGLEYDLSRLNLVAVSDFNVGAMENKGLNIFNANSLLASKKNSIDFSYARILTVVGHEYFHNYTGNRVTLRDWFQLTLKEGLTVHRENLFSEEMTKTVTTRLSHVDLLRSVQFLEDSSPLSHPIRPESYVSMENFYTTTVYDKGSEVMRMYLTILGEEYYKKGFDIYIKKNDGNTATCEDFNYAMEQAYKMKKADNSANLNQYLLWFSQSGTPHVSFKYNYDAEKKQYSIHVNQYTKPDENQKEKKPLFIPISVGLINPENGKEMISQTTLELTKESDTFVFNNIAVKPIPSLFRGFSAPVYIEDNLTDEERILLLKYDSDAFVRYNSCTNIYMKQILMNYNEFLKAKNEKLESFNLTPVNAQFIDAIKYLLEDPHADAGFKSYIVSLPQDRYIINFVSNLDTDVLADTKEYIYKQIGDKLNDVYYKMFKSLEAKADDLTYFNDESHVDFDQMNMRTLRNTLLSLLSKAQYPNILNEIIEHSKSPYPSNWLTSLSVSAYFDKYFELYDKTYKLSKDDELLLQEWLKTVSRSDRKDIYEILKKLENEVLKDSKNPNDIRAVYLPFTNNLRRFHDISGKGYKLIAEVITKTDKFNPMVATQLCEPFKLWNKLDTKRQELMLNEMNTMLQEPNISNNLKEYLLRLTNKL

The assay concerns the target Aminopeptidase N (Plasmodium falciparum (isolate 3D7)) (UniProt O96935). Briefly: P. falciparum M1AAP inhibitors, biochemical, fluorogenic H-Leu-NHMec substrate, 1536-well (AID 1445).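 Note: plate controls were DMSO full reaction for no effect and no enzyme background for full effect.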 The settings on record: recombinant M1AAP, H-Leu-NHMec fluorogenic kinetic assay; at 30 µM, active compounds read high unless noted.
What is called inhibition is the relative decrease from the control value, in per cent. As to `O=[N+]([O-])c1ccc(S(=O)(=O)Nc2nc3ccccc3nc2Nc2ccccc2)cc1`, the inhibition was 2.42%.
With `Cc1c(NC(=O)C(C)OC(=O)/C=C/c2ccccc2)c(=O)n(-c2ccccc2)n1C` (configuration not stated) the figure was -2.48%.
For the compound `CP(C)(=O)CCP(=O)(c1ccccc1)c1ccccc1`, the inhibition is 2.48%.
Turning to `COc1ccc(NC(=O)C2CCN(S(C)(=O)=O)CC2)cc1Cl`, the inhibition was 4.6%.
For `O=C(Nc1nnc(SCc2ccccc2)s1)c1cccs1` the value was -2.48%; for `CCCC1=NN2C(=N)/C(=C\c3ccc(SCc4ccco4)o3)C(=O)N=C2S1`, 20.4%; for `COc1ccc2[nH]c(=O)c(CN(C3CCCCC3)C(c3nnnn3Cc3ccco3)C(C)C)cc2c1` (configuration not stated), 23.7% (active).
As to `CCOc1ccc(N2C(=O)c3ccccc3C2=O)cc1`, the inhibition is -0.53%.
For `FC(F)(F)c1ccccc1CN1CCN(C2CCCCCC2)CC1` the value was 3.5%; for `O=C1CCC(C(=O)OCc2ccccc2)N1` (configuration not stated), 2.24%.
For `CCN=C1SC(CC(=O)NCCc2ccc(OC)c(OC)c2)C(=O)N1CC` (configuration not stated) the value was -3.87%.
Consider `CCOC(=O)c1sc2nc3c(SCC(=O)O)cc(C(=O)c4ccccc4O)cn3c(=O)c2c1C`, for which the inhibition was 9.02%.
As to `COc1ccccc1-c1c(C)oc2c(CN3CCN(C)CC3)c(O)ccc2c1=O`, the inhibition was 8.67%.
For `CCOc1ccccc1N(CC(=O)NCCOC)C(=O)CCC(=O)Nc1ccccn1` the value was -5.17%.
For `COCC(=O)N(Cc1cc2cc(OC)ccc2[nH]c1=O)c1ccccc1` the value was 7%; for `O=C(NC1CCCCC1)N1CCN(C(=O)c2ccco2)CC1`, -0.86%.
With `CC(C)COc1ccc(/C=C2/Sc3ccccc3C2=O)cc1` the figure was -0.23%; with `CCCC(=O)N(Cc1cc2cccc(C)c2[nH]c1=O)c1ccccc1OC`, 0.65%; with `CCOc1cc(/C=N/N=C2/NC(=O)C(CC(=O)O)S2)ccc1OCc1ccc(Cl)cc1` (configuration not stated), 9.38%.
Regarding `CC(C)C(=O)N1CCC(CN=Cc2c(O)n(C3CCCCC3)c(=O)n(C3CCCCC3)c2=O)CC1`, the inhibition was 27% (active).
For `O=C(Nn1c(Cc2ccccc2)nc2ccccc2c1=O)c1c(O)c2cccc3c2n(c1=O)CCC3` the value was -0.5%; for `Cc1oc2c(CN3CCCC3)c(O)ccc2c(=O)c1-c1ccccc1`, 9.3%.
With `CC1=CC(c2ccc(Cl)cc2)n2nc(N3C(=O)CCC3=O)nc2N1` (configuration not stated) the figure was 14.2%; with `CCOc1ccc(OCCCC(=O)NC2=NCCS2)cc1`, -1.08%.
For `O=C(Cc1cccs1)Nc1nnc(-c2ccc(F)cc2)s1` the value was -2.11%; for `COc1ccc(-c2nn(-c3ccccc3)cc2CNCCN2CCOC2=O)c(F)c1`, -5.99%.
Consider `O=C(CN1CCC(NC(=O)c2ccc(F)cc2)CC1)NCc1ccccc1F`, for which the inhibition is 31.9%.
Regarding `CN(C)c1ccc(NC(=O)c2sc(SCC(=O)Nc3nccs3)nc2N)cc1`, the inhibition was 25.2% (active).
On to `C/C=C\C(=O)Nc1cccc(C2=NOC3(C2)C[C@@H](C(N)=O)N(C(=O)c2ccccc2)C3)c1` (some centres not stated), for which the inhibition is 7.63%.
For the compound `O=C(NC1CCCCC1)NC1CC2CCC(C1)N2C(=S)NCc1ccco1` (configuration not stated), the inhibition was 19.9%.
As to `COc1cccc(C(=O)NCc2ccccc2OC)c1`, the inhibition was 0.04%.
Consider `Cc1ccc(N2C(=S)NC3c4ccccc4OC2(C)C3C(=O)N(C)C)cc1` (configuration not stated), for which the inhibition was 2.84%.
For `COc1ccc(OC)c2sc(NC(=O)c3ccc(S(=O)(=O)N(C)C)cc3)nc12` the value was 23.5% (active); for `CC(=O)Nc1cccc(NS(=O)(=O)c2ccccc2[N+](=O)[O-])c1`, -4.08%; for `O=C(NCc1ccco1)c1ccc(Br)c(S(=O)(=O)N2CCCCC2)c1`, 3.95%.
With `Cc1ccc2nc(-c3ccc(NC(=O)COCC(=O)O)cc3)sc2c1` the figure was 14.2%; with `COCC(=O)Nc1cc(C(=O)NCCc2ccccc2)ccc1Cl`, -6.24%; with `CCC(=O)N1N=C(c2c(-c3ccccc3)c3cc(Cl)ccc3[nH]c2=O)CC1c1ccco1` (configuration not stated), 22.1%.
For `COCc1cc(C)nc(OCC(=O)N/N=C/c2ccc(O)cc2O)c1C#N` the value was -7.94%.
On to `Nc1c(S(=O)(=O)c2ccccc2)c2nc3ccccc3nc2n1Cc1ccco1`, for which the inhibition is 21.5%.
With `O=c1c2ccccc2nc(SCc2cn3ccsc3n2)n1-c1ccccc1` the figure was 14.2%.
For `Nc1nc(COc2ccc3ccccc3c2)cs1` the value was -0.25%; for `N#Cc1nc(COc2ccc(-c3ccccc3)cc2)oc1NCCCN1CCOCC1`, -3.18%; for `CCc1cc2ccc(C)cc2nc1SCC(=O)Nc1cc(OC)c(OC)cc1C(=O)O`, 17.6%.
For `N#C/C(=C(/O)c1cccs1)c1nc2ccccc2[nH]1` the value was 1.8%; for `CCOc1ccc(S(=O)(=O)N2CCOCC2)cc1[N+](=O)[O-]`, 1.27%.
Turning to `COc1ccccc1C(=O)NN1C(=O)/C(=C/c2cccn2C)SC1=S`, the inhibition was 15.2%.
With `O=C(NCc1ccccc1)C12CC3CC(CC(C3)C1)C2` the figure was -3.07%; with `O=C(OCC(=O)N1CCc2ccccc21)c1nc(Cl)ccc1Cl`, 0.15%; with `O=c1[nH]c2ccc(Cl)cc2c(-c2ccccc2)c1N1CCOCC1`, -3.98%.
`O=C1CCCc2c1nc(-c1ccc(F)cc1)n2O`: the inhibition is 0.92%.
Regarding `Cc1nc(N)nc(Cl)c1Cc1ccc(Cl)cc1`, the inhibition is 0.71%.
Turning to `CCOc1ccc(NC(=O)c2ccccc2OC)cc1`, the inhibition is 5.95%.
With `CCN(CC)S(=O)(=O)c1ccc(NC(=O)CC(NC(C)=O)c2ccccc2)cc1` (configuration not stated) the figure was -1.24%; with `Cc1cc(=O)oc2cc3c(cc12)OCCO3`, 9.01%; with `CCOc1cc(/C=C(/C#N)c2ccc(F)cc2)ccc1OCc1ccc(C(=O)O)o1`, 17.8%.
With `COc1ccc2ccccc2c1/C=N/O` the figure was 6.62%.
With `Cc1ccc(S(=O)(=O)Nc2cc(-c3ccc(Cl)cc3)nn2C)cc1` the figure was 4.66%.
As to `O=C(CSc1nc2c(sc3ccccc32)c(=O)n1CCCN1CCOCC1)NCC1CCCO1` (configuration not stated), the inhibition was 1.22%.
Consider `Cc1c(C(=O)NCC(C)C)sc2nc(-c3ccc(F)cc3)cn12`, for which the inhibition was -1.14%.
With `Cc1cc(C(=O)OCC(=O)NCc2ccc(Cl)cc2)c(C)o1` the figure was -6.7%; with `COc1cc2c(cc1OC)-c1cc(Nc3ccccc3)nc(=O)n1CC2`, 11.4%; with `CCCCNC(=O)C1CCN(S(=O)(=O)c2cnc[nH]2)CC1`, 14.7%.
For `Cc1cccn2c(=O)c3cc(C(=O)NCc4cccnc4)c(=N)n(C(C)C)c3nc12` the value was 0.19%.
On to `COc1ccc(NC(=S)NNc2ccc([N+](=O)[O-])cc2S(=O)(=O)Nc2ccc(C)cc2C)cc1`, for which the inhibition is 5.53%.
For `O=c1[nH]c2ccc(NS(=O)(=O)c3ccc(Cl)cc3)cc2[nH]1` the value was 7.26%; for `COc1ccc(C(=O)NC(=S)Nc2ccc(N3CCOCC3)c(Cl)c2)cc1[N+](=O)[O-]`, 14.5%; for `CCOc1cc(/C=C2\N=C(SCC)SC2=O)cc([N+](=O)[O-])c1OC(C)=O`, 60.6% (active).
For `O=C(CSc1nnc(NC2CCCCC2)s1)Nc1ccc(N2CCOCC2)cc1` the value was 0.83%; for `CCn1ccnc1CN(C)Cc1nc(-c2cccc(Cl)c2)no1`, -7.75%; for `O=C(O)CCC(=O)N1N=C(c2ccco2)CC1c1cccs1` (configuration not stated), -6.29%.
For `O=C(N/N=C/c1ccccc1C(=O)O)c1ccccc1Br` the value was -4.66%; for `CCOc1ccccc1N(C(=O)Nc1ccc(Cl)cc1)C1=NCCS1`, -3.04%; for `CCN(CC)CCCNc1oc(-c2ccccc2[N+](=O)[O-])nc1C#N`, 9.93%.
For `CC(c1cccs1)N(Cc1ccco1)C(=S)Nc1ccc(F)c(Cl)c1` (configuration not stated), the inhibition was 4.95%.
With `O=C(CNC(=O)c1ccncc1)N/N=C/c1ccc(O)cc1O` the figure was 3.55%; with `CCCCCCCC[n+]1cccc2c3ccccc3ccc21`, 29.8%; with `CC(/C=N/Nc1nc(N2CCCCC2)nc(N2CCCCC2)n1)=C\c1ccccc1`, 5.4%.
With `O=C(NCc1ccc2c(c1)OCO2)C1CCCN(S(=O)(=O)c2cccc3cccnc23)C1` (configuration not stated) the figure was 18.6%.
For `COC(=O)CNC(=O)C(C)NC(=O)OCc1ccccc1` (configuration not stated) the value was 3.83%; for `Cc1ccc2c(CN3C(=O)NC4(CCCCC4)C3=O)cc(=O)oc2c1C`, 8.97%; for `CCN=C1S/C(=C\c2cc(Br)ccc2OCC(=O)OCC)C(=O)N1CC`, 3.81%.
`O=C(CSc1nccn1-c1cccc(Cl)c1)Nc1ccc2c(c1)OCCO2`: the inhibition is 24.5% (active).
With `Cc1ccc(C(=O)Nc2ccccc2C(=O)N2CCCCCC2)cc1` the figure was 4.87%; with `Cn1cc(-c2nnnn2-c2ccc(Cl)cc2)c(=O)c2ccccc21`, -1.66%; with `Cn1c(=O)n(CCc2ccccc2)c(=O)c2c1ncn2Cc1ccccc1`, 2.43%.
For `O=C(NN1C(=O)C2C3C=CC(O3)C2C1=O)c1cccc(O)c1` (configuration not stated) the value was 6.69%; for `COc1ccccc1C(=O)Oc1cc(N)n(S(=O)(=O)c2ccccc2)n1`, 11.1%.
For `CC(=O)Nc1ccc(Nc2cc(-c3ccccc3)nc3ncnn23)cc1` the value was 1.24%; for `Cc1ccc(NC(=O)CCc2c(C)nc3ncnn3c2C)cc1`, 0.77%; for `CCOC(=O)NCc1cc(-c2nn(C)c(=O)c3ccccc23)ccc1C`, -0.16%.
Consider `Cc1ccc(C2=NN(C(=O)CCCC(=O)O)C(c3ccco3)C2)cc1` (configuration not stated), for which the inhibition is 7.5%.
